Measured values as given in PubChem BioAssay AID1159580 (chemical genetic matrix, 2015).
Hit rate of the full screen: of about 5,500 compounds, about 2,000 (36%) were called active. About 18% were inconclusive and are not listed. No stated cut-off is given here; in the data, active means normalized growth mostly below about 0.91 (no sharp cut-off); inconclusive means no clear call, values can overlap the other calls; inactive means mostly above about 0.92. This is one part of the list.

Experiment: chemical genetic growth profiling, strain panel (AID 1159580);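 further: tested at 20 µM; growth read once vehicle control cultures reached saturation at 30 °C; 1 = growth at the plate median or of vehicle wells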
Conditions: growth OD
[1] = S. cerevisiae deletion strains, locus YAL013W, strain DEP1, stronger effect = lower value
[2] = S. cerevisiae deletion strains, locus YDR150W, strain NUM1, stronger effect = lower value
[3] = S. cerevisiae deletion strains, locus YHR030C, strain SLT2, stronger effect = lower value
[4] = S. cerevisiae deletion strains, locus YJR075W, strain HOC1, stronger effect = lower value
[5] = S. cerevisiae deletion strains, locus YMR307W, strain GAS1, stronger effect = lower value
[6] = S. cerevisiae deletion strains, locus YNL128W, strain TEP1, stronger effect = lower value
[7] = S. cerevisiae deletion strains, locus YPL055C, strain LGE1, stronger effect = lower value
[8] = S. cerevisiae deletion strains, locus YBR229C, strain ROT2, stronger effect = lower value
[9] = S. cerevisiae deletion strains, locus YDL101C, strain DUN1, stronger effect = lower value
[10] = S. cerevisiae deletion strains, locus YEL061C, strain CIN8, stronger effect = lower value
[11] = S. cerevisiae deletion strains, locus YGR078C, strain PAC10, stronger effect = lower value
[12] = S. cerevisiae deletion strains, locus YHR087W, strain rtc3, stronger effect = lower value
[13] = S. cerevisiae deletion strains, locus YJL187C, strain SWE1, stronger effect = lower value
[14] = S. cerevisiae deletion strains, locus YJR043C, strain POL32, stronger effect = lower value
[15] = S. cerevisiae deletion strains, locus YLR039C, strain RIC1, stronger effect = lower value
[16] = S. cerevisiae deletion strains, locus YLR058C, strain SHM2 (second series), stronger effect = lower value
[17] = S. cerevisiae deletion strains, locus YLR085C, strain ARP6, stronger effect = lower value
[18] = S. cerevisiae deletion strains, locus YLR262C, strain YPT6, stronger effect = lower value
[19] = S. cerevisiae deletion strains, locus YML094W, strain GIM5, stronger effect = lower value
[20] = S. cerevisiae deletion strains, locus YMR219W, strain ESC1, stronger effect = lower value
[21] = S. cerevisiae deletion strains, locus YMR263W, strain SAP30, stronger effect = lower value
[22] = S. cerevisiae deletion strains, locus YNL153C, strain GIM3, stronger effect = lower value
[23] = S. cerevisiae deletion strains, locus YNL298W, strain CLA4 (second series), stronger effect = lower value
[24] = S. cerevisiae deletion strains, locus YNL322C, strain KRE1, stronger effect = lower value
[25] = S. cerevisiae deletion strains, locus YNR030W, strain Alg12, stronger effect = lower value
[26] = S. cerevisiae deletion strains, locus YOL006C, strain TOP1, stronger effect = lower value
[27] = S. cerevisiae deletion strains, locus YPL241C, strain CIN2, stronger effect = lower value
[28] = S. cerevisiae deletion strains, locus YPR135W, strain CTF4, stronger effect = lower value
[29] = S. cerevisiae strains, strain wild type, stronger effect = lower value

Measured: normalized growth

CCCCCN(CCCCC)C(=O)C(CCC(=O)O)NC(=O)c1ccc(Cl)c(Cl)c1 (stereo not given)
inactive: [1] 1.01 | S. cerevisiae deletion strains, locus YAL040C, strain CLN3, stronger effect = lower value 1 | S. cerevisiae deletion strains, locus YCL061C, strain MRC1 (second series), stronger effect = lower value 1 | [2] 0.993 | S. cerevisiae deletion strains, locus YDR363W, strain ESC2, stronger effect = lower value 1.03 | S. cerevisiae deletion strains, locus YER002W, strain NOP16, stronger effect = lower value 0.991 | [3] 0.993 | S. cerevisiae deletion strains, locus YHR079C, strain IRE1, stronger effect = lower value 0.986 | S. cerevisiae deletion strains, locus YJL095W, strain BCK1, stronger effect = lower value 1.01 | S. cerevisiae deletion strains, locus YJR066W, strain TOR1, stronger effect = lower value 0.97 | [4] 1.02 | S. cerevisiae deletion strains, locus YLR113W, strain HOG1, stronger effect = lower value 0.952 | [5] 0.992 | [6] 0.963 | S. cerevisiae deletion strains, locus YNL175C, strain NOP13, stronger effect = lower value 0.995 | S. cerevisiae deletion strains, locus YNL183C, strain NPR1, stronger effect = lower value 0.949 | S. cerevisiae deletion strains, locus YNL197C, strain WHI3, stronger effect = lower value 0.986 | S. cerevisiae deletion strains, locus YNL224C, strain SQS1, stronger effect = lower value 0.985 | S. cerevisiae deletion strains, locus YOR083W, strain WHI5 (second series), stronger effect = lower value 0.95 | S. cerevisiae deletion strains, locus YOR231W, strain MKK1, stronger effect = lower value 0.983 | [7] 0.983 | S. cerevisiae deletion strains, locus YPL256C, strain CLN2, stronger effect = lower value 0.987

COC(=O)c1cc([N+](=O)[O-])ccc1N1CCOCC1
inactive: [1] 1.01 | [8] 1 | [9] 1.01 | [2] 0.98 | [10] 1.01 | [11] 1.01 | [3] 1.09 | [12] 1.02 | [13] 1 | [14] 0.991 | [4] 0.988 | S. cerevisiae deletion strains, locus YKL190W, strain CNB1, stronger effect = lower value 1.01 | [15] 1.02 | [16] 1 | [17] 1.06 | [18] 1.01 | [19] 1.03 | [20] 1 | [21] 1 | [5] 1.06 | [22] 0.995 | [23] 1.05 | [24] 0.993 | [25] 1.03 | [26] 1.06 | [7] 1.02 | [27] 1.06 | [28] 1.04 | [29] 1.01

COc1cc([N+](=O)[O-])ccc1N1CCCC1
inactive: [8] 0.941 | [2] 0.898 | [10] 0.912 | [12] 0.979 | [14] 0.951 | [4] 0.933 | [21] 0.928 | [6] 0.931 | [7] 0.946
active: [1] 0.898 | [9] 0.882 | [11] 0.882 | [3] 0.302 | [13] 0.902 | [15] 0.554 | [16] 0.929 | [17] 0.605 | [18] 0.661 | [19] 0.865 | [20] 0.934 | [5] 0.445 | [22] 0.913 | [23] 0.775 | [24] 0.916 | [25] 0.862 | [26] 0.522 | [27] 0.858 | [28] 0.512 | [29] 0.867
